Measurements: publication PMC7862700, “An all-to-all approach to the identification of sequence-specific readers for epigenetic DNA modifications on cytosine”

Tests used:
Experiment in all cases: DAPPL (digital affinity profiling via proximity ligation, sequencing); 10 mM Tris-HCl pH 7.5, 50 mM NaCl, 1 mM DTT, 4% glycerol, room temperature, 30 min; GST-TFs on glutathione beads, 16-mer random dsDNA library, 0.1% formaldehyde crosslink after washing; high values mean tight binding
[1] = target: T1, FEV (Homo sapiens, UniProt Q99581 1-238); details: protein: recombinant; tags: N-terminal GST; dsDNA, one strand shown
T1 sequence: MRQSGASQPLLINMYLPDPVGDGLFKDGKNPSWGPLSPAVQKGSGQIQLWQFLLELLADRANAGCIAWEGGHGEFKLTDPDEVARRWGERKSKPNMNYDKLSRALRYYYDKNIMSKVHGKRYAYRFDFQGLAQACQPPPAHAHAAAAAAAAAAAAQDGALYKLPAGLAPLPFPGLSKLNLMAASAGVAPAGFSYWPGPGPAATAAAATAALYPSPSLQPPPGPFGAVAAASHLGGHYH
Outline: (§1)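 GST fusions of human transcription factors were expressed in yeast and captured with glutathione beads. Once given DNA barcodes and pooled alongside a tag-only sample, they were incubated for 30 min at room temperature with 200 nmole of a random double-stranded 16-mer DNA library in Tris/NaCl/DTT/glycerol buffer, then washed, crosslinked (0.1% formaldehyde), proximity-ligated, PCR-amplified and sequenced on an Illumina NextSeq500. The binding signal of each hexamer is its read frequency for a factor divided by its frequency for the tag-only sample.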

[2] = target: ETV5 (Homo sapiens, UniProt P41161 1-510); details: protein: recombinant; tags: N-terminal GST; dsDNA, one strand shown
Chain of ETV5 (P41161 whole entry): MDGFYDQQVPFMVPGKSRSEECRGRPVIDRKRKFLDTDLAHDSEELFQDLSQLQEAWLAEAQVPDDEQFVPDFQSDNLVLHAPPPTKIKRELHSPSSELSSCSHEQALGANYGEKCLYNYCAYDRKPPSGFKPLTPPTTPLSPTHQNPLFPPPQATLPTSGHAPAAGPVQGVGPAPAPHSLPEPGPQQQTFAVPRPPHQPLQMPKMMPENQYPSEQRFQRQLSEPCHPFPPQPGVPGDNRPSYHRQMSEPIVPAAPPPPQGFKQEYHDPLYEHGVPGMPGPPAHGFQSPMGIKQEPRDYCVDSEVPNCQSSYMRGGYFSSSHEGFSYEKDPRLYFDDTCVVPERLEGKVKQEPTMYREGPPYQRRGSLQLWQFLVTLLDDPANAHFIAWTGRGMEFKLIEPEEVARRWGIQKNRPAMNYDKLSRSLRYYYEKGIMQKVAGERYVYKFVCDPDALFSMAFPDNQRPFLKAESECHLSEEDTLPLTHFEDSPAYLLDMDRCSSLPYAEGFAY
Outline: as §1

[3] = target: HSF1 (Homo sapiens, UniProt Q00613 1-529); details: protein: recombinant; tags: N-terminal GST; chain copies: 3; dsDNA, one strand shown
Chain of HSF1 (Q00613 whole entry): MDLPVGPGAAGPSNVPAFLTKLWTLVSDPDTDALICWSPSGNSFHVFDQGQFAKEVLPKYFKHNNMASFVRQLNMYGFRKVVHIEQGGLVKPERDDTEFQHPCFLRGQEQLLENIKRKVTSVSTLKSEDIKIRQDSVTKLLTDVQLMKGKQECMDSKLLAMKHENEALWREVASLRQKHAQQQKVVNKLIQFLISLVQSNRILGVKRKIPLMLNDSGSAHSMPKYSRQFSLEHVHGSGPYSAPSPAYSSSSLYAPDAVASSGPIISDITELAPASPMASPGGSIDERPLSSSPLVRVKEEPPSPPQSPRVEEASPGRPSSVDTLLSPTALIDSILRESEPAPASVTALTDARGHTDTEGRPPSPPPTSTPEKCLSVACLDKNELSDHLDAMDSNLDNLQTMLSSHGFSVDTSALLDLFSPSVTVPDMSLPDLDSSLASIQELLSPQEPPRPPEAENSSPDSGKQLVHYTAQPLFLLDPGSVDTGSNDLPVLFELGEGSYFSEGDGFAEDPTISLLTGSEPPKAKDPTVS
Outline: as §1

[4] = target: T2, SPIC (Homo sapiens, UniProt Q8N5J4 1-248); details: protein: recombinant; tags: N-terminal GST; dsDNA, one strand shown
T2 sequence: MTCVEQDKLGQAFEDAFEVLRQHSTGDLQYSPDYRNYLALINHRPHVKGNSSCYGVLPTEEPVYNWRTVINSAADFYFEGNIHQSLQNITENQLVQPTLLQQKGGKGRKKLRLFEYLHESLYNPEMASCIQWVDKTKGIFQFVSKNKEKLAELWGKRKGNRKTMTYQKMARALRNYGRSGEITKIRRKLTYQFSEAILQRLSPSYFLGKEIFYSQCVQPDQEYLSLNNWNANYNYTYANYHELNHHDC
Outline: as §1

[5] = target: ELF4 (Homo sapiens, UniProt Q99607 1-663); details: protein: recombinant; tags: N-terminal GST; dsDNA, one strand shown
Chain of ELF4 (Q99607 whole entry): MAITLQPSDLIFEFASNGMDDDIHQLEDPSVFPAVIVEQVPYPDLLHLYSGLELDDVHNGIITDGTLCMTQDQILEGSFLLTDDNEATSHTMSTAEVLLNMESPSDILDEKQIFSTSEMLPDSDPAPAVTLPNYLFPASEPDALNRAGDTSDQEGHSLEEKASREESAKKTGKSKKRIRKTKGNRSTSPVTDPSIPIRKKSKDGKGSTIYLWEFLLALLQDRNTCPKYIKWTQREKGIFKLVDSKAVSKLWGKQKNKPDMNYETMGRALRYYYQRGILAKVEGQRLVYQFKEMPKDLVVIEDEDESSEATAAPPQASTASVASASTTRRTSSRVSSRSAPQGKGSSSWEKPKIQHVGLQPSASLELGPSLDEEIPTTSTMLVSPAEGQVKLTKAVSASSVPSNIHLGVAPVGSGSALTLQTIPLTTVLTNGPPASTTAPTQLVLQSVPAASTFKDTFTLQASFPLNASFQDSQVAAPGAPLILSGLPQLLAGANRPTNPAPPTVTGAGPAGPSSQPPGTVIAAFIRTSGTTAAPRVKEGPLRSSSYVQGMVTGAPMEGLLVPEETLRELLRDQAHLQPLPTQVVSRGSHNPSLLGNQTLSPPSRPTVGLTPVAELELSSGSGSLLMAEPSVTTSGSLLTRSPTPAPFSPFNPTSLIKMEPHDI
Outline: as §1

[6] = target: T3, ELK4 (Homo sapiens, UniProt P28324-2 1-405); details: protein: recombinant; tags: N-terminal GST; dsDNA, one strand shown
T3 sequence: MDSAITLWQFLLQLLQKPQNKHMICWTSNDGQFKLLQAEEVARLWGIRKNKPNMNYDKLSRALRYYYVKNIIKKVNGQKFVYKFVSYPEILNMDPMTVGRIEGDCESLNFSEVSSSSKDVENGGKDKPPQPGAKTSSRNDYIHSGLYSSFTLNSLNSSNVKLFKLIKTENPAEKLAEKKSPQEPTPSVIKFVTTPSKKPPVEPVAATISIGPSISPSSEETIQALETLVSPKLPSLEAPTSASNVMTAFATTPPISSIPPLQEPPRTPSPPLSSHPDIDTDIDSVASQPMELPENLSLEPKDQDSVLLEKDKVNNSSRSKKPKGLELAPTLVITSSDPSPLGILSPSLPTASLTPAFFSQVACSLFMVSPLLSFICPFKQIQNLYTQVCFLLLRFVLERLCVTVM
Outline: as §1

[7] = target: T4, ETV2 (Homo sapiens, UniProt O00321 1-342); details: protein: recombinant; tags: N-terminal GST; dsDNA, one strand shown
T4 sequence: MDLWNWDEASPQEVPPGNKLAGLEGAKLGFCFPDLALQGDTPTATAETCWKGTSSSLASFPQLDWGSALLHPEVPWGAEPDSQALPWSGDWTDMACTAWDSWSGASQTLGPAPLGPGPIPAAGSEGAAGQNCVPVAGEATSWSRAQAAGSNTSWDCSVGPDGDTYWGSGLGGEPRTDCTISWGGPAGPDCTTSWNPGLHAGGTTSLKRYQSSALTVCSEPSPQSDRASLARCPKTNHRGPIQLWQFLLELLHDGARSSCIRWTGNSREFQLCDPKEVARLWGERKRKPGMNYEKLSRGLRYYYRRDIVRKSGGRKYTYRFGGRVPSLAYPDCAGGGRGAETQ
Outline: as §1

[8] = target: T5, ELF3 (Homo sapiens, UniProt P78545 1-371); details: protein: recombinant; tags: N-terminal GST; dsDNA, one strand shown
T5 sequence: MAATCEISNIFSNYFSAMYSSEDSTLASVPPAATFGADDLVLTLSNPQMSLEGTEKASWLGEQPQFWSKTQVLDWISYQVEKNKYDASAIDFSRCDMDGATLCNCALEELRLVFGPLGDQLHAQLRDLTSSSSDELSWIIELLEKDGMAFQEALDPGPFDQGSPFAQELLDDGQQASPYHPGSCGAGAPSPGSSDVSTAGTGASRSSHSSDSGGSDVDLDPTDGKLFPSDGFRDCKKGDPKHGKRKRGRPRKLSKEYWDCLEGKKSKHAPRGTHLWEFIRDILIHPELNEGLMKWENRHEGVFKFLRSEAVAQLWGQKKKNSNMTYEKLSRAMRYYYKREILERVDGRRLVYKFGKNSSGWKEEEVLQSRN
Outline: as §1

[9] = target: CRX (Homo sapiens, UniProt O43186 1-299); details: protein: recombinant; tags: N-terminal GST; dsDNA, one strand shown
Chain of CRX (O43186 whole entry): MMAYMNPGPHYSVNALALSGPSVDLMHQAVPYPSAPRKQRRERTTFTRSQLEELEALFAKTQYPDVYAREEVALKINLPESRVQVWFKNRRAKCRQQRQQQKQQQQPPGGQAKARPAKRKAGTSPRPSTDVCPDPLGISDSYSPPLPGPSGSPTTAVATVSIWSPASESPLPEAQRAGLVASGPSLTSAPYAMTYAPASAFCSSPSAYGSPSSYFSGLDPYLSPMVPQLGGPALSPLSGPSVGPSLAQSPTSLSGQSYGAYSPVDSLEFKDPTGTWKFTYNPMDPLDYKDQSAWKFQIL
Outline: as §1

[10] = target: ETV1 (Homo sapiens, UniProt P50549 1-477); details: protein: recombinant; tags: N-terminal GST; dsDNA, one strand shown
Chain of ETV1 (P50549 whole entry): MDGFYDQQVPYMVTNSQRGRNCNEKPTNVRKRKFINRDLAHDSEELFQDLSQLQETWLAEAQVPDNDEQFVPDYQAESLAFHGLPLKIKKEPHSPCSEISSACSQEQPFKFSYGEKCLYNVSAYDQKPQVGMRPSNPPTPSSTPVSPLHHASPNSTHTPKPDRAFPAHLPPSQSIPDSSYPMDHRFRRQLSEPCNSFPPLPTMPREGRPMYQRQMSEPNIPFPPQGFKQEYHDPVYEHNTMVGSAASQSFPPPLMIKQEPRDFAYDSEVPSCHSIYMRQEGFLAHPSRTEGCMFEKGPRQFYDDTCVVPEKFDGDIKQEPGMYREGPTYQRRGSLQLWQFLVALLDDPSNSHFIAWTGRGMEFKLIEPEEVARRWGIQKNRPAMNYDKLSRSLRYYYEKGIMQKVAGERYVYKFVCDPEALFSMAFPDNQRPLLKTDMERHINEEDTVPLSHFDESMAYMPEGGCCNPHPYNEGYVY
Outline: as §1

[11] = target: T6, ERF (Homo sapiens, UniProt P50548 1-548); details: protein: recombinant; tags: N-terminal GST; dsDNA, one strand shown
T6 sequence: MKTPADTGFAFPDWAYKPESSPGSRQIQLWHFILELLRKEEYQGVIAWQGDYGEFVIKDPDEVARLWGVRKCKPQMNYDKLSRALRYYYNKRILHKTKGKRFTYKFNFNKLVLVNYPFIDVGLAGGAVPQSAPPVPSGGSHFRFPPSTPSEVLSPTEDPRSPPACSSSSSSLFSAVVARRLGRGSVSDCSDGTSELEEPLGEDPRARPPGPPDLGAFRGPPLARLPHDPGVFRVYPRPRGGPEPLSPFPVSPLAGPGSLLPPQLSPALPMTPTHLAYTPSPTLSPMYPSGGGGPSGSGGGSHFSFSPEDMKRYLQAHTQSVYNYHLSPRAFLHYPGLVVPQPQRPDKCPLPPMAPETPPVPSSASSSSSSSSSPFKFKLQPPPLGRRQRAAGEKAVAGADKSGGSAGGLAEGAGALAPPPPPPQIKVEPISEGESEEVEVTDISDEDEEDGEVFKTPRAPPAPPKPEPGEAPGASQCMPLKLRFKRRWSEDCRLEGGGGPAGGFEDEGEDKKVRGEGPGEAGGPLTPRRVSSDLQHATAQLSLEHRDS
Outline: as §1

[12] = target: T7, ETV3L (Homo sapiens, UniProt Q6ZN32 1-361); details: protein: recombinant; tags: N-terminal GST; dsDNA, one strand shown
T7 sequence: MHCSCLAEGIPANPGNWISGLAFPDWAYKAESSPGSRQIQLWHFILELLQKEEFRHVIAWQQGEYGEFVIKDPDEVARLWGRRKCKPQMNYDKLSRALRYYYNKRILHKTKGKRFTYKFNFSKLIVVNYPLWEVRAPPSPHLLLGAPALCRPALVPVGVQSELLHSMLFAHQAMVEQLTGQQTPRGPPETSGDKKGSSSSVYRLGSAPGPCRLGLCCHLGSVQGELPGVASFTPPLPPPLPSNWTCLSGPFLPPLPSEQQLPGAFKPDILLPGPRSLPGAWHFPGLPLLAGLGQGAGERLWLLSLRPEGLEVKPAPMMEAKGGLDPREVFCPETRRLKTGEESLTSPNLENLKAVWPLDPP
Outline: as §1

[13] = target: T8, ETS2 (Homo sapiens, UniProt P15036 1-469); details: protein: recombinant; tags: N-terminal GST; dsDNA, one strand shown
T8 sequence: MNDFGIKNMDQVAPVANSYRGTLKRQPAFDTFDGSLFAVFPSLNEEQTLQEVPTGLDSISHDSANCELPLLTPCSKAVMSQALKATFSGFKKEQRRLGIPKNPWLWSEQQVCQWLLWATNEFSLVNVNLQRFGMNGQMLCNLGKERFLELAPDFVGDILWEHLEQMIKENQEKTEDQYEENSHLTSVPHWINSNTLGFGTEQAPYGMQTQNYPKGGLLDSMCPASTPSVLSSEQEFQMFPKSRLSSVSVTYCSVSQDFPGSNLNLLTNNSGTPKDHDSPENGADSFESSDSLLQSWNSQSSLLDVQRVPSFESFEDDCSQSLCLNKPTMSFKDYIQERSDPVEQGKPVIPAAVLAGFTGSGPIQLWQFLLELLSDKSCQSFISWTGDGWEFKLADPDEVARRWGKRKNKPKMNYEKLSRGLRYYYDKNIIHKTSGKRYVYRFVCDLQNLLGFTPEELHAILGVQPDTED
Outline: as §1

[14] = target: T9, SPDEF (Homo sapiens, UniProt O95238 1-335); details: protein: recombinant; tags: N-terminal GST; dsDNA, one strand shown
T9 sequence: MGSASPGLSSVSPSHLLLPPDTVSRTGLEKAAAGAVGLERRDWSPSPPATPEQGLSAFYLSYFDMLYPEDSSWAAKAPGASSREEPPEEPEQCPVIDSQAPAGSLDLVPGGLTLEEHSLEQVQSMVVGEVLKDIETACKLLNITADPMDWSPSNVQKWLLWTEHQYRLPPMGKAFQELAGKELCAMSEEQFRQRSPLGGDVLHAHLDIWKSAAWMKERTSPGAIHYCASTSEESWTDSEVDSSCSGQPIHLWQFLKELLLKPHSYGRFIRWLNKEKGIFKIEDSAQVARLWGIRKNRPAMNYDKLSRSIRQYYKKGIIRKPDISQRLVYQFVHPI
Outline: as §1

[15] = target: T10, ETV7 (Homo sapiens, UniProt Q9Y603 1-341); details: protein: recombinant; tags: N-terminal GST; dsDNA, one strand shown
T10 sequence: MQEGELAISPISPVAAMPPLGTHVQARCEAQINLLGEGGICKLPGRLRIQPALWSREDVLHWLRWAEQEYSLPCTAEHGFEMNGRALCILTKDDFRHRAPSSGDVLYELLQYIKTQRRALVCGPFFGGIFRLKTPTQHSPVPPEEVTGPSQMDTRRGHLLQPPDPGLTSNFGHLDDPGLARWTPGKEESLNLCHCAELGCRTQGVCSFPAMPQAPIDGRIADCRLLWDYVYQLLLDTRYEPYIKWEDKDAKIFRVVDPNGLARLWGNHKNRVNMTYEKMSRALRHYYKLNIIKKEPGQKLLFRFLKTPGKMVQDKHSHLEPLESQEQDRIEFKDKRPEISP
Outline: as §1

[16] = target: T11, ELF5 (Homo sapiens, UniProt Q9UKW6-2 1-255); details: protein: recombinant; tags: N-terminal GST; dsDNA, one strand shown
T11 sequence: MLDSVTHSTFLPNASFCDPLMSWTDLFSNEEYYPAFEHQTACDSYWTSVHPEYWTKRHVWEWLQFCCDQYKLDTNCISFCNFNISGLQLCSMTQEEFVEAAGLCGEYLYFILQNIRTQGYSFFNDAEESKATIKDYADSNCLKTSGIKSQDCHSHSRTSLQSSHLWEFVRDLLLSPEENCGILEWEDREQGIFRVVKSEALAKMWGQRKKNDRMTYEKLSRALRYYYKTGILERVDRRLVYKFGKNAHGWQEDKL
Outline: as §1

[17] = target: T12, ETV3 (Homo sapiens, UniProt P41162-2 1-143); details: protein: recombinant; tags: N-terminal GST; dsDNA, one strand shown
T12 sequence: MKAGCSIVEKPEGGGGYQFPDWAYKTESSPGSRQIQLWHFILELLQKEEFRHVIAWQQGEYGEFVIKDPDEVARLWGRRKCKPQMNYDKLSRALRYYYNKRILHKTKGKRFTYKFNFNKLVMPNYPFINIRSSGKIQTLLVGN
Outline: as §1

[18] = target: ETV6 (Homo sapiens, UniProt P41212 1-452); details: protein: recombinant; tags: N-terminal GST; dsDNA, one strand shown
Chain of ETV6 (P41212 whole entry): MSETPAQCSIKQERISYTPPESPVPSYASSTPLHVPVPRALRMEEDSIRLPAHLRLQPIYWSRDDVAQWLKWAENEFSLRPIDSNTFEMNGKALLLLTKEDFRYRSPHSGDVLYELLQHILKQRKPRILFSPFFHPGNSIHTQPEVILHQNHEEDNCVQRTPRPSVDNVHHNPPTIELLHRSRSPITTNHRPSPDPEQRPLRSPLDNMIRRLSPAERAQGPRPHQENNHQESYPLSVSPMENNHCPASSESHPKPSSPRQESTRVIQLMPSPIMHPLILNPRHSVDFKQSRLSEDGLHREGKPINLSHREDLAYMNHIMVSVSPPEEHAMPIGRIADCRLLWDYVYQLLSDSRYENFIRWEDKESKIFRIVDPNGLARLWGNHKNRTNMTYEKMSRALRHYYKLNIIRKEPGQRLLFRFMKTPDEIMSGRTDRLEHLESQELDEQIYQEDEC
Outline: as §1

Sequence	binding signal [1]	binding signal [2]	binding signal [3]	binding signal [4]	binding signal [5]	binding signal [6]	binding signal [7]	binding signal [8]	binding signal [9]	binding signal [10]	binding signal [11]	binding signal [12]	binding signal [13]	binding signal [14]	binding signal [15]	binding signal [16]	binding signal [17]	binding signal [18]
ATCTTC	1.39 fold enrichment (6-mer frequency, TF over GST control)	1.6 fold enrichment (6-mer frequency, TF over GST control)	2.15 fold enrichment (6-mer frequency, TF over GST control)	1.49 fold enrichment (6-mer frequency, TF over GST control)	1.31 fold enrichment (6-mer frequency, TF over GST control)	1.56 fold enrichment (6-mer frequency, TF over GST control)	1.75 fold enrichment (6-mer frequency, TF over GST control)	1.69 fold enrichment (6-mer frequency, TF over GST control)	1.98 fold enrichment (6-mer frequency, TF over GST control)	1.63 fold enrichment (6-mer frequency, TF over GST control)	1.45 fold enrichment (6-mer frequency, TF over GST control)	1.63 fold enrichment (6-mer frequency, TF over GST control)	1.6 fold enrichment (6-mer frequency, TF over GST control)	1.55 fold enrichment (6-mer frequency, TF over GST control)	1.43 fold enrichment (6-mer frequency, TF over GST control)	1.82 fold enrichment (6-mer frequency, TF over GST control)	1.49 fold enrichment (6-mer frequency, TF over GST control)	1.54 fold enrichment (6-mer frequency, TF over GST control)
TTATAT	1.33 fold enrichment (6-mer frequency, TF over GST control)	1.26 fold enrichment (6-mer frequency, TF over GST control)	1.76 fold enrichment (6-mer frequency, TF over GST control)	1.44 fold enrichment (6-mer frequency, TF over GST control)	1.34 fold enrichment (6-mer frequency, TF over GST control)	1.45 fold enrichment (6-mer frequency, TF over GST control)	1.46 fold enrichment (6-mer frequency, TF over GST control)	1.44 fold enrichment (6-mer frequency, TF over GST control)	2.47 fold enrichment (6-mer frequency, TF over GST control)	1.34 fold enrichment (6-mer frequency, TF over GST control)	1.23 fold enrichment (6-mer frequency, TF over GST control)	1.37 fold enrichment (6-mer frequency, TF over GST control)	1.39 fold enrichment (6-mer frequency, TF over GST control)	1.4 fold enrichment (6-mer frequency, TF over GST control)	1.38 fold enrichment (6-mer frequency, TF over GST control)	1.28 fold enrichment (6-mer frequency, TF over GST control)	1.44 fold enrichment (6-mer frequency, TF over GST control)	1.36 fold enrichment (6-mer frequency, TF over GST control)
